# Data reported in PubChem BioAssay AID449762 (Southern Research Specialized Biocontainment Screening …, 2010).
# Out of some 330,000 compounds screened, about 1,900 (0.58%) were called active. Not shown: some 4% with an inconclusive outcome. A selection follows. Results with a measured potency or affinity are listed apart. Unmarked numbers belong to inactive results. Cut-off read from the data, not from the text of the source: inconclusive = inhibition above about 70% without an active follow-up result; inactive = below that.
# Experiment: M. tuberculosis growth inhibition, HTS (AID 449762);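 note: bacterial growth assessed after seven days of incubation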
# Conditions: M. tuberculosis H37Rv growth inhibition, 7H9 media; at 25 µM; active compounds read high
row,SMILES,inhibition [%]
1,CCOc1ccccc1NC(=O)c1ccccc1N(C)S(C)(=O)=O,-4.2
2,COc1ccc(C2C(C#N)=C(N)N(Nc3ccccc3)C3=C2C(=O)CC(C)(C)C3)cc1C (stereo unspecified),-5.96
3,COc1ccc(C2C(C#N)=C(N)N(N(C)C)C3=C2C(=O)CC(C)(C)C3)cc1OC (stereo unspecified),7.78
4,CSc1ccccc1OCc1cc(C(=O)NC(C)CCn2cccn2)no1 (stereo unspecified),-15.6
5,Cc1cc(C)n(C(=O)c2ccc([N+](=O)[O-])cc2Cl)n1,5.54
6,Cc1cc(C)n(C(=O)c2ccc([N+](=O)[O-])cc2N)n1,-4
7,Cc1nc([N+](=O)[O-])cn1CC(=O)c1ccc(Br)cc1,4.4
8,CC(C)C(=O)c1cn(CC(=O)NCc2ccc3c(c2)OCO3)c2ccccc12,-5.3
9,CS(=O)(=O)n1nc(-c2cccnc2)nc1NCc1ccccc1,0.47
10,CC(=O)n1nc(-c2ccccc2)nc1NCc1ccc(N(C)C)cc1,0.39
11,CCN(CC)CC(=O)NCC1(c2ccccc2)CCCC1,-3.12
12,O=C(O)C1C2C=CC(C2)C1C(=O)Nc1ccc(C(=O)N2CCCCC2)cc1 (stereo unspecified),1.87
13,CCOC(=O)C(=O)N=Nc1c(O)n(C)c2ccccc12,1.87
14,COc1cccc(N=Nc2c(=O)[nH]n3c(C)cc(C)nc23)c1,0.98
15,Cc1cc(C)n2[nH]c(=O)c(N=Nc3ccccc3)c2n1,4.19
16,COc1ccc(/C=C/C(=O)c2oc3ccc(F)cc3c2C)cc1,10.9
17,Cc1c(C(=O)N2CCN(C(=O)c3ccccc3)CC2)oc2ccc(F)cc12,-0.86
18,CC(=O)c1ccc(OCC(=O)Nc2cccc(S(=O)(=O)N3CCCC3)c2)cc1,-6.55
19,O=C(COC(=O)c1cccs1)NCc1ccco1,-0.65
20,COc1cc(NC(=O)c2cccs2)c(C(=O)OCC(=O)NCc2ccccc2)cc1OC,-0.2
21,COc1cccc(CN(C)C(=O)c2ccc3c(=O)n4c(nc3c2)CCC4)c1OC,1.09
22,COc1ccc(COC(=O)c2ccc3c(=O)n4c(nc3c2)CCC4)cc1F,3.8
23,C[C@H](NC(=O)C1CCN(S(=O)(=O)c2ccccc2)CC1)C(=O)NCc1ccc(Cl)cc1Cl,-1.33
24,O/C(=C\Sc1nnc(Cc2ccccc2)o1)c1ccc(F)cc1,7.63
25,O/C(=C\Sc1nnc(Cc2ccccc2)o1)c1ccc(Br)cc1,8.01
26,CCC(C)(C)NC(=O)C(c1ccncc1)N(C(=O)c1sc(C)nc1C)c1ccc(C)cc1 (stereo unspecified),3.84
